Source: PubChem BioAssay (NCATS)
Records with an inconclusive call do not appear. Calls of active or inactive are those of the source. Calls follow the shape of the dose curve; as a rule, active = well fitted curve in the direction sought with a large enough effect; inconclusive = small, poorly fitted or top-dose-only effect, or another doubt; inactive = no such curve, though single readings can be large; an effect the other way counts as inactive or inconclusive.

How the values were obtained:
HACAT = experiment: qHTS assay to identify novel small-molecules to repurpose for Merkel cell carcinoma treatment (AID 1296009); settings: MCC and control cell lines, CellTiter-Glo viability, 72 h; at 44.8 µM (top of the series) unless noted; also: nearly all actives have a fitted effect of over 60% in size
In short: (§1)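 Cell viability measured by CellTiter-Glo following 72 hr compound treatment at 37 degree celsius, with NPC and MIPE libraries tested in 8- and 11-point concentration series.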

NIH3T3 = experiment: as above; settings: MCC and control cell lines, CellTiter-Glo viability, 72 h; at 44.8 µM (top of the series) unless noted
In short: as §1

C33A = experiment: Primary qHTS to identify gynecologic anti-cancer compounds using libraries of approved drugs and bioactive compounds (AID 1345084); settings: Gynecologic cancer cell panel viability, ATPlite luminescence, 48 h; series mostly up to 57.5 µM; also: % is scaled to controls: 0 for no effect and ±100 for the full control effect; nearly all actives have a fitted effect of over 55% in size
In short: (§2)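 In this quantitative HTS, cell killing is estimated from loss of ATP-dependent luciferase light. Cells see five compound concentrations over a 48 h exposure.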

CAOV3 = experiment: as above; settings: Gynecologic cancer cell panel viability, ATPlite luminescence, 48 h; series mostly up to 57.5 µM
In short: as §2

CASKI = experiment: as above; settings: Gynecologic cancer cell panel viability, ATPlite luminescence, 48 h; series mostly up to 57.5 µM
In short: as §2

Es-2 = experiment: as above; settings: Gynecologic cancer cell panel viability, ATPlite luminescence, 48 h; series mostly up to 57.5 µM
In short: as §2

HeLa = experiment: as above; settings: Gynecologic cancer cell panel viability, ATPlite luminescence, 48 h; series mostly up to 57.5 µM
In short: as §2

Hek293T = experiment: as above; settings: Gynecologic cancer cell panel viability, ATPlite luminescence, 48 h, control line for the selectivity index; series mostly up to 57.5 µM
In short: as §2

JEG-3 = experiment: as above; settings: Gynecologic cancer cell panel viability, ATPlite luminescence, 48 h; series mostly up to 57.5 µM
In short: as §2

OV90 = experiment: as above; settings: Gynecologic cancer cell panel viability, ATPlite luminescence, 48 h; series mostly up to 57.5 µM
In short: as §2

PA-1 = experiment: as above; settings: Gynecologic cancer cell panel viability, ATPlite luminescence, 48 h; series mostly up to 57.5 µM
In short: as §2

SKOV3 = experiment: as above; settings: Gynecologic cancer cell panel viability, ATPlite luminescence, 48 h; series mostly up to 57.5 µM
In short: as §2

Tov-21-G = experiment: as above; settings: Gynecologic cancer cell panel viability, ATPlite luminescence, 48 h; series mostly up to 57.5 µM
In short: as §2

Tov112D = experiment: as above; settings: Gynecologic cancer cell panel viability, ATPlite luminescence, 48 h; series mostly up to 57.5 µM
In short: as §2

CC1(C)CC[C@]2(C(=O)O[C@@H]3O[C@H](CO)[C@@H](O)[C@H](O)[C@H]3O)CC[C@]3(C)C(=CCC4[C@@]5(C)CC[C@H](O[C@@H]6O[C@H](C(=O)O)[C@@H](O[C@@H]7O[C@H](CO)[C@@H](O)[C@H](O)[C@H]7O)[C@H](O)[C@H]6O[C@@H]6O[C@H](CO)[C@@H](O)[C@H](O)[C@H]6O)C(C)(C)C5CC[C@]43C)C2C1 (some centres undefined)
inactive: outcome (HACAT) inactive [at 9.27 µM] | outcome (NIH3T3) inactive [at 9.27 µM] | activity change, negative = cytotoxicity (C33A) -1.12% [at 11.6 µM] | activity change, negative = cytotoxicity (CAOV3) 5.45% [at 11.6 µM] | activity change, negative = cytotoxicity (CASKI) 8.01% [at 11.6 µM] | activity change, negative = cytotoxicity (Es-2) -12.1% [at 11.6 µM] | activity change, negative = cytotoxicity (HeLa) 0.908% [at 11.6 µM] | activity change, negative = cytotoxicity (Hek293T) 0.105% [at 11.6 µM] | activity change, negative = cytotoxicity (JEG-3) 18.6% [at 11.6 µM] | activity change, negative = cytotoxicity (OV90) 4.99% [at 11.6 µM] | activity change, negative = cytotoxicity (PA-1) 18.4% [at 11.6 µM] | activity change, negative = cytotoxicity (SKOV3) 10.3% [at 11.6 µM] | activity change, negative = cytotoxicity (Tov-21-G) -2% [at 11.6 µM] | activity change, negative = cytotoxicity (Tov112D) 6.91% [at 11.6 µM]

CC(C)=CCc1cc(O[C@@H]2O[C@H](CO[C@@H]3OC[C@](O)(CO)[C@H]3O)[C@@H](O)[C@H](O)[C@H]2O)ccc1O
inactive: outcome (HACAT) inactive [at 17.4 µM] | outcome (NIH3T3) inactive [at 17.4 µM] | Potency (C33A) | Potency (CAOV3) | outcome (CASKI) | Potency (Es-2) | Potency (HeLa) | Potency (Hek293T) | Potency (JEG-3) | Potency (OV90) | Potency (PA-1) | Potency (SKOV3) | Potency (Tov-21-G) | Potency (Tov112D)

CC(C)c1cc2c(c(O)c1O)[C@@]13CCCC(C)(C)C1[C@@H](O)[C@@H]2OC3=O (some centres undefined)
inactive: outcome (HACAT) | outcome (NIH3T3) | Potency (C33A) | Potency (CAOV3) | outcome (CASKI) | Potency (Es-2) | Potency (HeLa) | Potency (Hek293T) | Potency (JEG-3) | Potency (OV90) | Potency (PA-1) | Potency (SKOV3) | Potency (Tov-21-G) | Potency (Tov112D)

c1cc(-c2cc(C3CCNCC3)[nH]n2)ccn1
inactive: outcome (HACAT) inactive [at 17.4 µM] | outcome (NIH3T3) inactive [at 17.4 µM] | Potency (C33A) | Potency (CAOV3) | outcome (CASKI) | Potency (Es-2) | Potency (HeLa) | Potency (Hek293T) | Potency (JEG-3) | Potency (OV90) | Potency (PA-1) | Potency (SKOV3) | Potency (Tov-21-G) | Potency (Tov112D)

C[C@@H]1O[C@@H](O[C@@H]2[C@@H](O)[C@H](O[C@H]3[C@H](O[C@H]4CC[C@@]5(C)C(CC[C@]6(C)C5CC=C5[C@@H]7CC(C)(C)CC[C@]7(C(=O)O[C@@H]7O[C@H](CO)[C@@H](O)[C@H](O)[C@H]7O)CC[C@]56C)C4(C)C)O[C@H](C(=O)O)[C@@H](O)[C@@H]3O)OC[C@H]2O)[C@H](O)[C@H](O)[C@H]1O (some centres undefined)
inactive: outcome (HACAT) inactive [at 9.27 µM] | outcome (NIH3T3) inactive [at 9.27 µM] | activity change, negative = cytotoxicity (C33A) -13.9% [at 11.6 µM] | activity change, negative = cytotoxicity (CAOV3) -6.12% [at 11.6 µM] | activity change, negative = cytotoxicity (CASKI) -1.32% [at 11.6 µM] | activity change, negative = cytotoxicity (Es-2) -9.99% [at 11.6 µM] | activity change, negative = cytotoxicity (HeLa) -3.66% [at 11.6 µM] | activity change, negative = cytotoxicity (Hek293T) -0.983% [at 11.6 µM] | activity change, negative = cytotoxicity (JEG-3) -0.837% [at 11.6 µM] | activity change, negative = cytotoxicity (OV90) 0.961% [at 11.6 µM] | activity change, negative = cytotoxicity (PA-1) 4.95% [at 11.6 µM] | activity change, negative = cytotoxicity (SKOV3) 20.4% [at 11.6 µM] | activity change, negative = cytotoxicity (Tov-21-G) 1.4% [at 11.6 µM] | activity change, negative = cytotoxicity (Tov112D) 6.86% [at 11.6 µM]

C[C@@H]1O[C@@H](O[C@H]2[C@H](OC(=O)[C@]34CCC(C)(C)C[C@H]3C3=CCC5[C@@]6(C)C[C@@H](O)[C@@H](O)[C@@](C)(CO)C6[C@H](O)C[C@@]5(C)[C@]3(C)CC4)OC[C@H](O)[C@@H]2O)[C@H](O)[C@H](O)[C@H]1O[C@@H]1OC[C@@H](O)[C@H](O[C@H]2O[C@H](C)[C@@H](O)[C@H](O)[C@@H]2O)[C@H]1O (some centres undefined)
inactive: outcome (HACAT) inactive [at 9.27 µM] | outcome (NIH3T3) inactive [at 9.27 µM] | activity change, negative = cytotoxicity (C33A) -5.04% [at 11.6 µM] | activity change, negative = cytotoxicity (CAOV3) 7.19% [at 11.6 µM] | activity change, negative = cytotoxicity (CASKI) 15.8% [at 11.6 µM] | activity change, negative = cytotoxicity (Es-2) 6.09% [at 11.6 µM] | activity change, negative = cytotoxicity (HeLa) 13.1% [at 11.6 µM] | activity change, negative = cytotoxicity (Hek293T) -1.53% [at 11.6 µM] | activity change, negative = cytotoxicity (JEG-3) 3.24% [at 11.6 µM] | activity change, negative = cytotoxicity (OV90) 9.69% [at 11.6 µM] | activity change, negative = cytotoxicity (PA-1) 12.4% [at 11.6 µM] | activity change, negative = cytotoxicity (SKOV3) -1.53% [at 11.6 µM] | activity change, negative = cytotoxicity (Tov-21-G) 0.722% [at 11.6 µM] | activity change, negative = cytotoxicity (Tov112D) 3.92% [at 11.6 µM]
